Experimental findings from PubChem BioAssay are described below.

Measured potencies and affinities stand elsewhere. Active and inactive are the calls of the source.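 How the source made its calls: active means fitted half-maximal concentration within the tested dose range, moderate curve steepness, a statistically real signal drop, and little compound fluorescence or tag-binding interference; inactive means the rest.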

The target of this test is Cell division control protein 42 homolog (Homo sapiens) (UniProt P60953). The test can be described thus: activated mutant Cdc42 GTP-binding inhibitors, dose response, biochemical, multiplex bead flow cytometry, Bodipy-FL-GTP (AID 1333). Conditions: bead-based flow cytometry; series mostly up to 100 µM.
Regarding `CCOc1cc(/C=N/NC(=O)CSc2cccc3cccnc23)ccc1O`, the compound was classed as inactive.

Turning to `CCCCNc1nc(=S)[nH]c2cc(OC)c(OC)cc12`, the compound was called inactive.

As to `CSc1nc2ccc(NC(=O)C3CC(=O)N(Cc4ccco4)C3)cc2s1` (configuration not stated), the outcome was inactive.

For the compound `CN1CCN(c2ccccc2NC(=O)c2ccc(-c3cccc([N+](=O)[O-])c3)o2)CC1`, the compound was classed as inactive.

On to `COc1ccc(CNc2nc3c(c(=O)n(Cc4ccc(Cl)cc4)c(=O)n3C)n2C)cc1`, for which the compound was called inactive.

With `Cc1ccc(-c2noc(CN3C(C)CCCC3C)n2)cc1` (configuration not stated), the compound was called inactive.

In the case of `O=C(COc1ccccc1/C=C\c1[nH]c(=O)[nH]c(=O)c1[N+](=O)[O-])Nc1ccccc1`, the call was inactive.

Regarding `Oc1ccc(C2=Nn3c(nnc3-c3ccco3)SC2)cc1O`, the result was inactive.

Consider `Cc1ccc(OCc2ccc(C(=O)O)o2)cc1C`, for which the result was inactive.

In the case of `C=CCn1c(-c2csc(-c3ccc(Cl)cc3)n2)n[nH]c1=S`, the outcome was inactive.

For `O=C(O)COc1ccccc1/C=N/Nc1ccc(S(=O)(=O)Nc2ccc(Cl)cc2)cc1[N+](=O)[O-]`, the result was inactive.

`O=C1c2ccccc2C(=O)N1CCCCN(C(=O)c1cc2ccccc2oc1=O)c1ccc(Cl)cc1`: the compound was called inactive.

On to `Cn1c(SCC(=O)Nc2cc(C(C)(C)C)nn2-c2ccccc2)nc2ccccc21`, for which the compound was classed as inactive.

Consider `CCCCCCNc1cc2n(c(=O)n1)CCc1cc(OC)c(OC)cc1-2`, for which the result was inactive.

For `Nc1c([N+](=O)[O-])cc(-c2cnc[nH]2)cc1[N+](=O)[O-]`, the result was inactive.

Take `CC(=O)Oc1cccc(C#CC(=O)c2ccc([N+](=O)[O-])cc2)c1`: the call was inactive.

Consider `CCc1nnc(NC(=O)CCC(=O)N2CCN(c3ccccn3)CC2)s1`, for which the outcome was inactive.
